ELG1 DNA repair = ELG1-dependent DNA repair inhibition. 330,000 compounds, 2.3% hits. Potency, µM (highest dose often 46.1 µM), for inactives: at the highest dose activity change, negative = inhibition, usual class: inhibitors. HEK293T ELG1-luciferase reporter, luminescence, 16 h; DNA damage induced by 5-fluorouridine. AID 504467; also: potency is read from the fitted curve at half-maximal effect; nearly all actives have a fitted effect of over 55% in size
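DMSO vehicle served as the neutral condition. Each well held 2,000 cells given 5-fluorouridine plus compound; after 16 hr at 37 °C/5% CO2, ONE-Glo was added and luciferase measured 30 min later.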
TSHR antagonist = antagonists of human thyroid stimulating hormone receptor | P16473 | TSHR-expressing cells, TSH-stimulated cAMP HTRF, 2 h; stronger effect = lower value | activity change, negative = inhibition, % at 11.5 µM | 330,000 compounds, 0.2% hits;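 active = activity change below a set negative limit, meaning inhibition stronger than a set level, cut at about -70% in these data; inconclusive = activity change between two set negative limits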
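TSHR-expressing cells were treated with compounds, then stimulated with TSH at EC80 (4nM final) for 2 hours at 37 deg C. Cellular cAMP was measured by HTRF competition between lysate cAMP and cAMP-d2 for a cryptate-labelled anti-cAMP antibody.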
Coupling enz = coupling enzyme interference in Giardia aldolase counter-screen | coupling enzyme system counterscreen, AmpLite Red fluorescence | AID 2472 | 290,000 compounds, 0.67% hits | activity change, negative = inhibition, % at 58.2 µM, hits read low; in the data active = activity change below about -30%
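Activity here indicates interference with the coupling reaction, not aldolase inhibition. Compounds at 57.5 uM final met coupling enzymes for 10 min at RT; substrate and AmpLite Red detection followed, with a 525/598 nm fluorescence read after 20 min.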
VP16 counter = inhibits Gal4-VP16 luciferase reporter, ROR gamma counter-screen; 310,000 compounds, 3.5% hits; Drosophila S2 Gal4-VP16 UAS-luciferase, luminescence, 20 h; Potency, µM (highest dose often 53.6 µM), for inactives: at the highest dose activity, negative = inhibition, hits mostly inhibitors; AID 2546;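 also: Gal4-VP16 expression switched on by copper sulfate through the metallothionein promoter; potency is read from the fitted curve at half-maximal effect; nearly all actives have a fitted effect of over 50% in size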
RORg inh = ROR gamma (mouse) transcription inhibition; Drosophila S2 Gal4-RORgamma UAS-luciferase reporter, 20 h; Potency, µM (series often up to 53.6 µM), for inactives: top-dose activity change, negative = inhibition, hits mostly inhibitors; 310,000 compounds, 5.4% hits; also: potency is read from the fitted curve at half-maximal effect; nearly all actives have a fitted effect of over 60% in size
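In this cell-based reporter format, copper sulfate (700 uM final) drives Gal4–ROR gamma fusion expression from a metallothionein promoter in Drosophila Schneider cells; compounds preincubated 1 hr, reporter read after 20 hr at ambient temperature.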
An asterisk follows results filed as active; ? = inconclusive; · = no result shown; ! = not active in a repeat; [ ] = dose if it differs, or a comment. A selection: hits, their analogues and other compounds. The true share with any hit is near 8%. Unless noted, calls follow the shape of the dose curve; as a rule, active = well fitted curve in the direction sought with a large enough effect; inconclusive = small, poorly fitted or top-dose-only effect, or another doubt; inactive = no such curve, though single readings can be large; an effect the other way counts as inactive or inconclusive. % is scaled to controls: 0 for no effect and ±100 for the full control effect.

SMILES | ELG1 DNA repair | TSHR antagonist | Coupling enz | VP16 counter | RORg inh
Clc1ccc(-c2ccc(/C=N/Nc3cc(N4CCOCC4)nc(N4CCOCC4)n3)o2)cc1 | 5.8µM* | -7.3 | -6.6 | 12.1% | ?
CCOC(=O)c1c(-c2cccc([N+](=O)[O-])c2)csc1NC(=O)CCCOc1ccccc1OC | ? | -9.2 | 3.8 | 0.0% | 33.0%
CC(C)(CO)NC(=O)C(Cc1ccccc1)N1C(=O)c2ccccc2C1=O (stereo unspecified) | -4.6% | 0.3 | 3.1 | -1.5% | 15.4%
Cc1cc(C)nc(SCc2n[nH]c(=S)n2C)n1 | ? | -1.2 | -1.7 | 1.9% | 4.0%
Cc1c(/C=N/NC(=O)c2sc3ccccc3c2Cl)cnn1C | -0.4% | -4.4 | 0.8 | 11.2µM* | 2µM*
CCc1ccc(C(=O)CN(C#N)c2nc(C)cc(C)n2)cc1 | -2.1% | -4.4 | 0.6 | -25.2% | 11.2µM*
COCCNC(=O)c1cccc(OC2CCN(Cc3ccccc3C)CC2)c1 | -7.8% | 12.7 | 2.1 | 2.7% | -14.0%
COC(=O)c1cn[nH]c1NC(=S)Nc1ccc(Cl)c(Cl)c1 | ? | -22.0 | 1.4 | ? | ?
CN=CC1=C(O)CC(C)(C)CC1=O | -15.6% | 1.2 | 2.1 | -14.0% | -20.3%
COC(=O)CCC(=O)OC1(C)C(=O)C=C2C=C(C3CC3)N(CCCCO)C=C2C1=O (stereo unspecified) | 14.2% | -1.3 | -39.5*! | -3.5% | -13.6%
CCOc1ccccc1NC(=S)NCc1ccco1 | 2.2% | 1.7 | 0.1 | ? | 10µM*
CCC(NC(=S)NC1CCCCC1)c1ccc(C(C)C)cc1 (stereo unspecified) | -3.2% | -21.1 | -1.2 | 2.51µM* | 1.78µM*
Cc1ccnc(Nc2nc(-c3ccc(O)cc3O)cs2)c1 | 0.4% | 2.6 | -3.5 | 2.24µM* | 0.708µM*
CCN1CCN(CCOc2ccc(Cl)cc2)CC1 | -0.9% | 26.3 | -1.7 | 5.1% | -0.1%
CCC(=O)c1ccc(OCC(=O)N2CCN(c3ncccn3)CC2)cc1 | 10.3% | -0.2 | · | · | ·
COc1ccc(NS(=O)(=O)c2cccc(C(=O)N/N=C/c3cn(-c4ccccc4)nc3-c3ccc(OC)cc3)c2)cc1 | 0.4% | -3.4 | 0.2 | -14.2% | -16.2%
CCOC(=O)N1CCN(C(=O)c2ccc(OC(C)=O)cc2)CC1 | 14.3% | 1.4 | -0.2 | -4.0% | 27.1%
COc1ccc(OC)c(-n2c(-c3cccc(C)c3)n[nH]c2=S)c1 | -2.8% | 3.3 | -2.0 | -29.4% | 2.51µM*
CCN(CC)S(=O)(=O)c1ccc(OC)c(NC(=O)CSCc2c(C)noc2C)c1 | -23.7% | 34.5 | · | · | ·
Cc1ccc(S(=O)(=O)N2CCN(Cc3cc(=O)n4ccccc4n3)CC2)c(C)c1 | 7.3µM* | -27.6 | · | · | ·
Cc1ccc(C)c2sc(NC(=O)c3nc4ccccc4s3)nc12 | -3.1% | 2.0 | 2.3 | 1µM* | 1µM*
CCCCC1=CC2=C(OC(C)=O)C(=O)C(C)(OC(=O)c3ccco3)C(=O)C2=CO1 (stereo unspecified) | · | · | -3.8 | 1.5% | -1.8%
COc1ccc2cc3cc(C(=O)N4CCN(Cc5ccc6c(c5)OCO6)CC4)oc3nc2c1 | 23.1µM* | -15.5 | 2.6 | -4.9% | 19.8%
COC(=O)/C(=N\OCc1ccc(C#N)cc1)c1c(C)nn(C)c1C | 5.6% | 1.6 | -0.2 | -16.3% | 5.4%
Cc1nc(NCc2ccccc2)c2nc(-c3ccccc3)n(CC3CCN(C)CC3)c2n1 | · | · | 5.2 | -8.1% | -4.2%
CNS(=O)(=O)c1cccc(C(=O)OCC(=O)Nc2ccc(-c3nc4ccc(C)cc4s3)cc2)c1 | ? | -9.8 | 1.9 | ? | 0.224µM*
CCOC(=O)c1c(-c2ccc(C)o2)csc1NC(=S)NC(=O)N(C)C | ? | -26.1 | 1.1 | 2.24µM* | 0.794µM*
Cc1ccc(C(=O)N/N=C\c2cc3c(cc2Br)OCO3)cn1 | 27.3% | -2.8 | 1.7 | -2.3% | -0.3%
O=C(N/N=C/c1c(O)n(-c2ccccc2Cl)c(=O)c2ccccc12)C1COc2ccccc2O1 (stereo unspecified) | ? | -10.1 | 15.1 | 2.82µM* | 3.98µM*

Compound activity from PubChem.
